Reference: PubChem BioAssay
Active and inactive are the calls of the source.

Experiments:
[1] = system: Plasmodium falciparum Sir2 (PF13_0152, Sir2A); assay: pfSir2 binders on small-molecule microarrays, primary screen, biochemical, small-molecule microarray, 635 nm fluorescence (AID 1098); settings: small-molecule microarray binding, fluorescence 635 nm; higher = more signal;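 note: score merges spot fluorescence intensity with its signal-to-noise ratio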
[2] = small-molecule microarray binders of probe aDKK1, primary screen, biochemical, biotinylated probe, 635/667 nm fluorescence (AID 1099); settings: higher = more signal;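 note: score merges 667nm spot fluorescence with signal to noise across triplicate slides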
[3] = small-molecule microarray binders of probe aCHRDL2, primary screen, biochemical, biotinylated probe, 635/667 nm fluorescence (AID 1100); settings: higher = more signal
[4] = splicing luciferase reporter signal modulators, primary screen, spliceosome inhibition project, cell-based, HEK293, splice +/- reporter (AID 1101); settings: luminescence, 24 h, higher = more signal, called active from +8 up or from −8 down;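 note: HEK293 cells carrying a splicing-competent luciferase reporter gene; test concentration not given here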
[5] = biological target: Fibroblast growth factor 10 (Homo sapiens) (UniProt O15520); assay: FGF10 binders on small-molecule microarrays, primary screen, biochemical, small-molecule microarray, 635 nm fluorescence (AID 1102); settings: FGF10 binding, fluorescence 635 nm, higher = more signal
Sequence of Fibroblast growth factor 10 (Homo sapiens) (O15520 whole entry, looked up): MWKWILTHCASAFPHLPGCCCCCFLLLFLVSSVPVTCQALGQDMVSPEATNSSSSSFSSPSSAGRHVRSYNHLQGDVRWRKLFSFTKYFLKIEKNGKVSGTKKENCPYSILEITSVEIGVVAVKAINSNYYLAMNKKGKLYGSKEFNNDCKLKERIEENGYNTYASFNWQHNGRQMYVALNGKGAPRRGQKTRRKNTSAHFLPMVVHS

[6] = system: glycogen synthase kinase-3 (GSK3A per assay name; protocol says GSK3B); assay: GSK3 binders on small-molecule microarrays, primary screen, biochemical, small-molecule microarray, 635 nm fluorescence, GSK3A (AID 1103); settings: small-molecule microarray binding, fluorescence 635 nm; higher = more signal; note: the record names both GSK3A and GSK3B
[7] = biological target: Epidermal growth factor receptor (Homo sapiens) (UniProt P00533); assay: EGFR binders on small-molecule microarrays, primary screen, biochemical, small-molecule microarray, 635 nm fluorescence (AID 1104); settings: EGFR binding, higher = more signal;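 note: score merges 667 nm emission intensity with spot signal to noise over triplicate slides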
Sequence of Epidermal growth factor receptor (Homo sapiens) (P00533 whole entry, looked up): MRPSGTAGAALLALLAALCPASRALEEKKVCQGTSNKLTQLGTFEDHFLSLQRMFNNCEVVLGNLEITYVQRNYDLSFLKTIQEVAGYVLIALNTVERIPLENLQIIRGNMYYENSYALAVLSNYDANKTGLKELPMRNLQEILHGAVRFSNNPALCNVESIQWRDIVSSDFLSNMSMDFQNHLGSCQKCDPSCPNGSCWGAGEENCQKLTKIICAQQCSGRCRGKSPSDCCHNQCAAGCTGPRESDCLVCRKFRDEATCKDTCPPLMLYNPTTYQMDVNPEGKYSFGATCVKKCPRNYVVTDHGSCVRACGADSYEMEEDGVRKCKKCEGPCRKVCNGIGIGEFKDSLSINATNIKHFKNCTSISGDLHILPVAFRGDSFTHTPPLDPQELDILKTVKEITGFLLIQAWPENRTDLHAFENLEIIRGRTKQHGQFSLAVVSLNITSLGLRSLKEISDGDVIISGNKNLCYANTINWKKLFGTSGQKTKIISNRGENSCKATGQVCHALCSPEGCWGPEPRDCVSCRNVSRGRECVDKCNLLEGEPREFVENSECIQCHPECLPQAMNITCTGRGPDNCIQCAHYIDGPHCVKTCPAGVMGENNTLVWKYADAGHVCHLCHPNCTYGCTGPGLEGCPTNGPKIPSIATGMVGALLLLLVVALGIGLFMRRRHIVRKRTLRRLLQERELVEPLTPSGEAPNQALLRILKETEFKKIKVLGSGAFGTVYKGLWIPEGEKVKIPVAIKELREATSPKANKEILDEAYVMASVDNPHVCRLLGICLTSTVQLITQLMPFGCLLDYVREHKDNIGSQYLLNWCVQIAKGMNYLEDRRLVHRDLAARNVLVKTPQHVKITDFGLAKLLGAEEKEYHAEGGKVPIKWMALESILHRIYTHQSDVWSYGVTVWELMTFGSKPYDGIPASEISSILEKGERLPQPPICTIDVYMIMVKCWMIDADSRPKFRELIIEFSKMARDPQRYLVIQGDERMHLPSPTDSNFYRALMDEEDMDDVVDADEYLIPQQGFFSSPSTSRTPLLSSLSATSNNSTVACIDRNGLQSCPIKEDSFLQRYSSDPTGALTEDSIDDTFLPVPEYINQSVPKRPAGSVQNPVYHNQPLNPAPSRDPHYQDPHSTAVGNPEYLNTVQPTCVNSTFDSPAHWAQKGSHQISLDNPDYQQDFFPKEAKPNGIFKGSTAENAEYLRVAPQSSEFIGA

[8] = biological target: Follistatin-related protein 3 (Homo sapiens) (UniProt O95633); assay: FSTL3 binders on small-molecule microarrays, primary screen, biochemical, small-molecule microarray, 635 nm fluorescence (AID 1105); settings: FSTL3 binding, higher = more signal;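 note: score merges emission near 667 nm and signal to noise per printed spot across three slides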
Sequence of Follistatin-related protein 3 (Homo sapiens) (O95633 whole entry, looked up): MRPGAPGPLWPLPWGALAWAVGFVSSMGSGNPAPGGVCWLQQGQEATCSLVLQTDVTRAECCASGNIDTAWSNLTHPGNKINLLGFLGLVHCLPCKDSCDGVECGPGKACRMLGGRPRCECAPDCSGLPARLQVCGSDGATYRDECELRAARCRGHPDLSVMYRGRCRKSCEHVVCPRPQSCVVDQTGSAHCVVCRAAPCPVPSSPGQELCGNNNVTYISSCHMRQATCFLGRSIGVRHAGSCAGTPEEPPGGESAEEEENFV

[9] = biological target: Dickkopf-related protein 1 (Homo sapiens) (UniProt O94907); assay: DKK1 binders on small-molecule microarrays, primary screen, biochemical, small-molecule microarray, 635 nm fluorescence scan (AID 1106); settings: DKK1 binding, higher = more signal;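 note: score merges emission near 667 nm with signal to noise over three replicate slides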
Sequence of Dickkopf-related protein 1 (Homo sapiens) (O94907 whole entry, looked up): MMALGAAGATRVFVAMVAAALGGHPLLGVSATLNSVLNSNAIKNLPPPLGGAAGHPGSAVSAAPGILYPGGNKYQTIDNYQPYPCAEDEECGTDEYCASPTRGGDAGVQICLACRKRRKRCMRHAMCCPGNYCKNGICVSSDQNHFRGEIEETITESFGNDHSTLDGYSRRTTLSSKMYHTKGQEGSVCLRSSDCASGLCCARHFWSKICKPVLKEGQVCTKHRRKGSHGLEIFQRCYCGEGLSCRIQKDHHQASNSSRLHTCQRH

[10] = system: Inhibin beta A chain (activin A); assay: INHBA (activin A) binders on microarrays, primary screen, biochemical, small-molecule microarray, 635 nm fluorescence scan (AID 1107); settings: small-molecule microarray binding, higher = more signal;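 note: mouse activin A protein probed at 4.33 µg/mL on printed slides; score merges bound-protein fluorescence near 667 nm with spot signal-to-noise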
[11] = system: Human papillomavirus type 1a protein E7 (residues 44-93); assay: HPV1a E7 fragment binders on microarrays, primary screen, biochemical, small-molecule microarray, residues 44-93, 635 nm fluorescence (AID 1108); settings: small-molecule microarray binding, fluorescence 635 nm; higher = more signal;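 note: E7 fragment applied at 1 µg/mL in TBST for 1 h at 4 C; score combines spot fluorescence with its signal to noise ratio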
[12] = modulators of HCV replicon luciferase signal, primary screen, HCV replication inhibitor project, Huh7 cells, luciferase reporter (AID 1109); settings: 48 h, higher = more signal;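 note: huh7 hepatoma cells harbouring a luciferase neomycin HCV replicon reporter; luciferase luminescence as measure of HCV replicon replication; test concentration not given here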
[13] = biological target: Left-right determination factor 2 (Homo sapiens) (UniProt O00292); assay: LEFTY2 binders on small-molecule microarrays, primary screen, biochemical, small-molecule microarray, 635 nm fluorescence scan (AID 1110); settings: LEFTY2 binding, higher = more signal
Sequence of Left-right determination factor 2 (Homo sapiens) (O00292 whole entry, looked up): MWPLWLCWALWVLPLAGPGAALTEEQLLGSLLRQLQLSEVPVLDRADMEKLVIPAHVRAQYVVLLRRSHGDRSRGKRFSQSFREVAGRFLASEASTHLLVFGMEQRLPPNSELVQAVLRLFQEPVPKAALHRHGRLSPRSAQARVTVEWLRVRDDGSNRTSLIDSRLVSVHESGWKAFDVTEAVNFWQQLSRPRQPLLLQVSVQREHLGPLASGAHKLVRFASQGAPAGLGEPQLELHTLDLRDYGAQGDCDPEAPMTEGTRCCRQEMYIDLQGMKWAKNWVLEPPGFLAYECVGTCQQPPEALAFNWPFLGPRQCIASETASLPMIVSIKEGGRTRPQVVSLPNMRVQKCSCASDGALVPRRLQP

[14] = biological target: Calmodulin-1 (Homo sapiens) (UniProt P0DP23); assay: CALM1 binders on microarrays, EGTA buffer, profiling panel, biochemical, small-molecule microarray, Cy5-labelled CALM1 (AID 1111); settings: Cy5-CALM1 binding fluorescence, higher = more signal;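 note: labelled calmodulin applied in Tris saline Tween buffer holding calcium plus EGTA and DTT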
[15] = biological target: Calmodulin-1 (Homo sapiens) (UniProt P0DP23); assay: calcium-bound CALM1 binders on microarrays, profiling panel, artefact control for SMM control-protein annotation, biochemical, small-molecule microarray, Cy5-labelled CALM1, plus calcium (AID 1112); settings: Cy5-CALM1 binding fluorescence, higher = more signal;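 note: score merges spot fluorescence with signal to noise from triplicate slides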
[16] = small-molecule microarray binders of probe aWnt5a, primary screen, biochemical, biotinylated probe, 635/667 nm fluorescence (AID 1113); settings: higher = more signal;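 note: score merges 667 nm fluorescence intensity with signal-to-noise per printed feature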
[17] = small-molecule microarray binders of probe aShh, primary screen, biochemical, biotinylated probe, 635/667 nm fluorescence (AID 1114); settings: higher = more signal;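 note: probe is biotin-labelled aShh protein from a stem cell growth factor screen; measures binding of labelled protein to compounds printed on the slide; score merges feature fluorescence at 667 nm with signal-to-noise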
[18] = small-molecule microarray binders of probe aNog, primary screen, biochemical, biotinylated probe, 635/667 nm fluorescence (AID 1115); settings: higher = more signal;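 note: probe is biotinylated aNog protein used at 0.15 µg/mL for 1 h at 4 C; z-score combines 667 nm fluorescence of each spot with its signal to noise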
[19] = biological target: Torsin-1A-interacting protein 1 (Homo sapiens) (UniProt Q5JTV8); assay: LAP1 binders from COS7 cell lysate, primary screen, small-molecule microarray, 635/667 nm fluorescence (AID 1116); settings: COS7-hLAP1 lysate binding, 635 nm fluorescence, higher = more signal
Sequence of Torsin-1A-interacting protein 1 (Homo sapiens) (Q5JTV8 whole entry, looked up): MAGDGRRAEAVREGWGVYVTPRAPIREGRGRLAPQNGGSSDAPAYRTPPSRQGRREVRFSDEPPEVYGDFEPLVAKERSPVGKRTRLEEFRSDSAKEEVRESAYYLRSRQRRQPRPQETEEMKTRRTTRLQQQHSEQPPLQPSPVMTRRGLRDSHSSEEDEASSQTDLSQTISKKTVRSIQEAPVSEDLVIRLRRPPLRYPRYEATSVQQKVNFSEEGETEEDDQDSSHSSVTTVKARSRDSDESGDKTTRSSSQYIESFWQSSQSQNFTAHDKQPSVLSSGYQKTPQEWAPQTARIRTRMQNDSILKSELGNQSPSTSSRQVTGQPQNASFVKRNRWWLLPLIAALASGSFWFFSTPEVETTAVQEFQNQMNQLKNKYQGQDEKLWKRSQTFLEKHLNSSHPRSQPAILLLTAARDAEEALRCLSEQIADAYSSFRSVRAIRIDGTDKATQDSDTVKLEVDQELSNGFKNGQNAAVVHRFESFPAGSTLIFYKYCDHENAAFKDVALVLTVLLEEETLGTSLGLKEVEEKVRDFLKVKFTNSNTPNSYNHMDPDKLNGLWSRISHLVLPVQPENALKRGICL

[20] = biological target: Alpha-bungarotoxin (Bungarus multicinctus) (UniProt P60615); assay: alpha-bungarotoxin binders on microarray, profiling panel, artefact control for SMM control protein annotation, biochemical, small-molecule microarray, Alexa647 label, 635/667 nm fluorescence (AID 1117); settings: alpha-BTX-A647 binding fluorescence, higher = more signal
Sequence of Alpha-bungarotoxin (Bungarus multicinctus) (P60615 whole entry, looked up): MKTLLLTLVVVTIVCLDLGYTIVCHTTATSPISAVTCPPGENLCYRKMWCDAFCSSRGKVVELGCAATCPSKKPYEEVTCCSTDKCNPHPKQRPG

| Compound | composite z-score [1] | composite z-score [2] | composite z-score [3] | z-score [4] | composite z-score [5] | composite z-score [6] | composite z-score [7] | composite z-score [8] | composite z-score [9] | composite z-score [10] | composite z-score [11] | z-score [12] | composite z-score [13] | composite z-score [14] | composite z-score [15] | composite z-score [16] | composite z-score [17] | composite z-score [18] | composite z-score [19] | composite z-score [20] |
| --- | --- | --- | --- | --- | --- | --- | --- | --- | --- | --- | --- | --- | --- | --- | --- | --- | --- | --- | --- | --- |
| CC(C)[Si](C#CCCCC#N)(O[C@H](c1ccccc1)c1cn([C@H](CO)Cc2ccccc2)nn1)C(C)C | 0.726 | -0.151 | 0.138 | -0.401 (inactive) | 0.61 | 0.709 | 0.52 | 1.36 | 0.598 | 0.0469 | 0.385 | -1.33 | 0.36 | 1.11 | 0.295 | -0.0459 | -0.0793 | 0.0392 | 0.222 | 0.559 |
| NC(=O)NCC#Cc1ccc2c(c1)[C@]1(C(=O)N2)[C@H](C(=O)O)[C@H]2C(=O)O[C@H](c3ccccc3)[C@H](c3ccccc3)N2[C@@H]1c1ccc(OCCO)cc1 | 1.49 | 0.0638 | 0.799 | -0.253 (inactive) | 0.261 | -0.547 | -0.03 | 0.582 | 0.158 | 0.882 | 1.05 | -0.327 | -0.288 | 0.382 | 0.117 | 0.0077 | 0.13 | -0.265 | 0.324 | 2.01 |
| COC(=O)[C@H](Cc1ccccc1)N1CC(/C=C/C2CC2)=C[C@H]1[C@H](O)Cc1ccccc1 | 0.728 | -0.0559 | -0.165 | 20.9 (active) | 0.697 | 0.368 | 0.237 | 0.702 | 0.734 | 0.597 | 0.484 | -4.03 | 0.396 | 0.405 | -0.647 | -0.0944 | -0.0693 | 0.287 | 0.425 | 1.2 |
| [N-]=[N+]=Nc1ccccc1[C@H]1OC(c2ccc(OCCCO)cc2)=N[C@@]1(Cc1ccccc1)C(=O)N1CCCCC1 | 0.813 | 1.04 | 1.13 | 1.35 (inactive) | 1.45 | 0.99 | 0.422 | 1.11 | 1.18 | 1.03 | 1.45 | -2.13 | 0.346 | 1.53 | 0.735 | 0.299 | 0.204 | 1.28 | 2.12 | 1.53 |
| CCOc1cc(C(O)C2C=CC3C(=O)N(C)C(=O)C3N2Nc2ccccc2)ccc1O (stereo not given) | 0.764 | 0.791 | 0.0692 | 0.719 (inactive) | 0.736 | 0.57 | 0.0228 | 0.0592 | -0.329 | 0.569 | 1.24 | -0.146 | 0.0031 | 0.796 | -0.211 | -0.0165 | -0.155 | -0.145 | 1.92 | 0.848 |
| CN(C)C(=O)[C@@]1(Cc2ccccc2CN=[N+]=[N-])N=C(c2ccc(OCCCO)cc2)O[C@H]1c1ccccc1CN=[N+]=[N-] | 1.03 | 0.832 | 0.915 | 1.2 (inactive) | 0.871 | -0.581 | -0.167 | -0.0464 | -0.687 | 0.846 | 1.27 | -2.63 | -0.462 | 1.69 | 1 | 0.0655 | 0.551 | 0.771 | 1.56 | 1.11 |
| CN(C)CCCCNC(=O)[C@@H]1C[C@@H]2C(=O)N[C@@H](Cc3ccccc3)C(=O)N2[C@@H]1c1cccc(OCCO)c1 | 0.769 | 0.0115 | 0.393 | -1.88 (inactive) | 0.407 | 0.727 | 0.404 | 1.26 | 1.28 | 0.0765 | 1.34 | 4.01 | 1.24 | -0.349 | -0.125 | -0.127 | 0.0952 | -0.0721 | 0.0715 | 0.612 |
| O=C1OCCC/C=C\[C@H]2OC34C=CCN(CCN5CCOCC5)C(=O)[C@H]3N(CCCCCCO)C(=O)[C@@H]4C12 (stereo not given in full) | 1.16 | -0.0117 | -0.0021 | -1.4 (inactive) | -0.145 | 0.229 | -0.684 | -0.0634 | -0.528 | 1.41 | -0.776 | 0.857 | -0.311 | -0.523 | -0.909 | -0.18 | -0.0553 | -0.103 | 1.52 | -0.162 |
| CCCC[C@@H]1C[C@H]1[C@@H](NC(=O)Cc1ccccc1)c1ccc(-c2ccccc2)cc1 | -0.146 | -0.0423 | 0.712 | -1.26 (inactive) | 0.0191 | 0.117 | 0.172 | 0.135 | -0.46 | 0.685 | 1.24 | -0.783 | -0.319 | 0.538 | 0.588 | -0.0276 | 0.0098 | -0.0503 | 0.487 | 0.263 |
| COC(=O)C1=CC(CCCO)=CC(C2CC2)N(C)C=C1C(=O)OC (stereo not given) | 0.948 | -0.302 | 0.41 | -0.519 (inactive) | -0.259 | -0.302 | -0.0025 | 0.481 | -0.673 | 0.576 | -0.105 | -0.902 | -0.087 | 0.727 | 0.295 | -0.184 | 0.449 | -0.328 | 1.03 | -0.24 |
| C=C(/C(=C/C[C@@H](OC(C)=O)c1cccc(OCCO)c1)c1cc(C(=O)OC)ccc1OC)C(C)C | 0.628 | 0.153 | -0.0171 | -0.0584 (inactive) | 0.855 | -0.298 | -0.122 | 0.533 | -0.35 | 0.632 | 0.522 | -1.53 | 0.256 | -0.343 | -0.563 | -0.221 | -0.221 | -0.223 | 0.189 | 0.215 |
